# PubChem BioAssay (EPA / NIEHS)
# Values joined by “and” are separate entries in the source; they are usually repeats but may differ in a detail not shown here. Equal entries are not always repeated. Active and inactive are the calls of the source. Rule for the calls: active = hit-call score of the fitted dose curve at least 0.9, where 1 is the maximum; inactive = score below 0.9.
# Assays:
# [1] = CCTE_Padilla_ZF_Score.General: CCTE's 144 Hour Post-fertilization zebrafish Assay Score for General Malformation, Padilla Lab (AID 2284411)
# Outline: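 Malformation, death and hatching were scored at 6 dpf by two blinded observers under a stereo microscope. Embryos were dosed singly from 6-8 hpf in sealed plates of 10% Hanks' at 26C and rinsed on 5 dpf; DMSO baseline.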
# TTR (gene 7276) = test: CCTE_GLTED_hTTR_0.125uM: CCTE's human Transthyretin (hTTR) Inhibition Assay, with 0.125uM TTR, Great Lakes Toxicology and Ecology Division (GLTED) Lab (AID 2284431);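 note: hits lower the fluorescence signal relative to DMSO baseline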
# Outline: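 Cell-free displacement of the fluorescent probe ANSA from human TTR (0.125uM) after 2 h incubation with test chemical. Fluorescence read at 380 nm excitation/475 nm emission; loss of signal fitted relative to DMSO baseline.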
# [2] = Tanguay_ZF_120hpf_AXIS: Oregon State University Tanguay Lab 120 Hour Post-fertilization zebrafish Assay for Axial Malformation (AID 2284398)
# Outline: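 Scoring was binary (present or absent) for body-axis defects, judged by brightfield imaging at 120 hpf in surviving larvae. Exposure was static at 28C from 6 hpf in chorion-free 5D wild-type embryos, with 0.64% DMSO vehicle.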
# [3] = Tanguay_ZF_120hpf_EDEM: Oregon State University Tanguay Lab 120 Hour Post-fertilization zebrafish Assay for Edema Malformation (AID 2284400)
# Outline: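 Edema recorded as a binary endpoint under brightfield at 120 hpf, excluding embryos that died. Exposure was static, sealed, 28C, from 6 hpf in dechorionated wild-type larvae, final DMSO 0.64%, DMSO as baseline.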
# [4] = Tanguay_ZF_120hpf_MUSC: Oregon State University Tanguay Lab 120 Hour Post-fertilization zebrafish Assay for Muscle Malformation (AID 2284401)
# Outline: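 Scored as a binary brightfield endpoint at 120 hpf, fitted versus DMSO. Single dechorionated wild-type (Tropical 5D) zebrafish embryos per well, statically exposed at 28C from 6 hpf onward with final DMSO 0.64%.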
# [5] = Tanguay_ZF_120hpf_BRN: Oregon State University Tanguay Lab 120 Hour Post-fertilization zebrafish Assay for Brain Region Malformation (AID 2284402)
# Outline: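 Binary brightfield scoring of brain malformation at 120 hpf in 5D wild-type larvae, chorion removed with pronase at 4 hpf. Static exposure began at 6 hpf, 28C, sealed plates, DMSO 0.64% (vol/vol) as vehicle baseline.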
# [6] = Tanguay_ZF_120hpf_TCHR: Oregon State University Tanguay Lab 120 Hour Post-fertilization zebrafish Assay for Touch Responsive (AID 2284403)
# Outline: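 Binary touch-response calls are made at 120 hpf in 5D wild-type zebrafish larvae. These larvae were dechorionated with pronase and exposed singly from 6 hpf in sealed, dark plates at 28 °C with 0.64% DMSO final; dead embryos are excluded.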
# [7] = Tanguay_ZF_120hpf_ANY: Oregon State University Tanguay Lab 120 Hour Post-fertilization zebrafish Assay for Any Mortality and Malformation (AID 2284404)
# Outline: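 Dechorionated Tropical 5D wild-type embryos, one per well from 6 hpf, static exposure in sealed, dark plates at 28C until 120 hpf, 0.64% DMSO final. Brightfield scoring of mortality and malformations as binary presence/absence, pooling 13 morphology endpoints.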
# [8] = CCTE_Padilla_ZF_Score.Craniofacial: CCTE's 144 Hour Post-fertilization zebrafish Assay Score for Craniofacial Malformation, Padilla Lab (AID 2284405)
# Outline: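 Craniofacial defects were scored at 6 dpf by two blinded observers using stereomicroscopy. Exposure of wild-type embryos began at 6–8 hpf in sealed wells of 10% Hanks' solution at 26C, with chemical removed by rinsing at 5 dpf.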
# [9] = CCTE_Padilla_ZF_Score.Edema: CCTE's 144 Hour Post-fertilization zebrafish Assay Score for Edema Malformation, Padilla Lab (AID 2284406)
# Outline: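 Edema scored at 6 dpf by two blinded observers under a stereo microscope, in single outbred wild-type larvae exposed from 6-8 hpf in sealed wells (Hanks', 26C, 14:10 h light) and chemical-free after a 5 dpf rinse.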
# [10] = CCTE_Padilla_ZF_Score.Spine: CCTE's 144 Hour Post-fertilization zebrafish Assay Score for Spine Malformation, Padilla Lab (AID 2284407)
# Outline: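 Spine malformation scored at 6 dpf by two independent blinded observers under stereomicroscope, after static sealed exposure from 6–8 hpf at 26C in Hanks' solution with rinse on 5 dpf. Positive-direction fit against DMSO control.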
# [11] = CCTE_Padilla_ZF_Score.Swim_bladder: CCTE's 144 Hour Post-fertilization zebrafish Assay Score for Swim Bladder Malformation, Padilla Lab (AID 2284408)
# Outline: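 Swim bladder inflation scored at 6 dpf by two blinded observers under a stereo microscope. Exposure ran from 6–8 hpf in sealed wells of 10% Hanks' at 26C, with rinsing at 5 dpf; DMSO served as baseline.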
# [12] = CCTE_Padilla_ZF_Score.Position: CCTE's 144 Hour Post-fertilization zebrafish Assay Score for Position, Padilla Lab (AID 2284409)
# Outline: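 Wild-type zebrafish embryos (with chorions) exposed singly from 6–8 hpf in sealed wells of Hanks' solution at 26C, rinsed at 5 dpf. At 6 dpf, blinded assessors scored abnormal water-column position by brightfield stereomicroscopy, relative to DMSO.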
# [13] = CCTE_Padilla_ZF_Score.Living: CCTE's 144 Hour Post-fertilization zebrafish Assay Score for Viability, Padilla Lab (AID 2284410);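 note: larval death at 6 dpf judged by absent heartbeat or coagulation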
# Outline: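 Mortality at 6 dpf, judged as absent heartbeat or coagulation by two blinded observers, after sealed static exposure beginning at 6–8 hpf at 26C. Larvae were rinsed free of chemical at 5 dpf, and activity was fitted relative to DMSO.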
# [14] = CCTE_Padilla_ZF_Score.Tail: CCTE's 144 Hour Post-fertilization zebrafish Assay Score for Tail Malformation, Padilla Lab (AID 2284414)
# Outline: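 Tail malformations were scored at 6 dpf by two blinded assessors under a stereo microscope. Chorionated embryos had been exposed from 6-8 hpf in sealed wells of 10% Hanks' at 26 C, then rinsed free of chemical at 5 dpf.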
# [15] = CCTE_Padilla_ZF_Score.Blood_pooling: CCTE's 144 Hour Post-fertilization zebrafish Assay Score for Blood Pooling, Padilla Lab (AID 2284415)
# Outline: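 Blood pooling was scored at 6 dpf under a stereo microscope by two blinded assessors, fitted upward against DMSO. Single embryos were dosed at 6–8 hpf in 10% Hanks', kept sealed at 26C (14:10 h cycle) and rinsed at 5 dpf.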
# [16] = CCTE_Padilla_ZF_Score.Any: CCTE's 144 Hour Post-fertilization zebrafish Assay Score for Any Mortality or Malformation, Padilla Lab (AID 2284416)
# Outline: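 Wild-type zebrafish embryos with chorions, one per well in 10% Hanks' from 6–8 hpf, dosed in sealed plates at 26 C, 14:10 h light:dark; rinsed at 5 dpf; blinded scoring at 6 dpf for death or malformation, versus DMSO.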
# [17] = Tanguay_ZF_120hpf_MORT: Oregon State University Tanguay Lab 120 Hour Post-fertilization zebrafish Assay for Mortality (AID 2284399)
# Outline: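 Mortality, recorded present/absent via brightfield imaging at 24 and 120 hpf, in 5D zebrafish embryos exposed statically from 6 hpf after pronase chorion removal. Exposure at 28C, 0.64% DMSO vehicle, DMSO baseline.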
compound,measurement,setting,value
CCOP(=S)(OCC)SCCS(=O)(=O)CC,outcome,[1],inactive
NC(=S)Nc1ccccc1,outcome,[1],inactive
CC(C)(C)CC(C)(C)c1ccc(O)cc1,AC50,TTR (gene 7276),13.1 µM (active)
CCOP(=S)(OCC)SCSP(=S)(OCC)OCC,AC50,TTR (gene 7276),1.57 µM (active)
CCOP(=S)(OCC)Oc1nc(Cl)c(Cl)cc1Cl,AC50,TTR (gene 7276),0.376 µM (active)
COP(=O)(OC)O/C(=C\Cl)c1cc(Cl)c(Cl)cc1Cl,AC50,TTR (gene 7276),1.18 µM (active)
ClC(Cl)=C(Cl)C(Cl)=C(Cl)Cl,AC50,TTR (gene 7276),9.92 µM (active)
O=[N+]([O-])c1ccc(O)c([N+](=O)[O-])c1,AC50,TTR (gene 7276),0.155 µM (active)
O=C1C(Cl)=C(Cl)C(=O)c2ccccc21,AC50,TTR (gene 7276),3.67 µM (active)
Nc1cccc2ccccc12,outcome,[1],inactive
Nc1ncc([N+](=O)[O-])s1,outcome,[1],inactive
CC(C)(c1ccccc1)c1ccc(O)c(C(C)(C)c2ccccc2)c1,AC50,TTR (gene 7276),0.241 µM (active)
CC(=O)C(Cl)C(=O)N(C)C (configuration not stated),outcome,[1],inactive
CCOP(=S)(OCC)Oc1ccc(S(C)=O)cc1 (configuration not stated),outcome,[1],inactive
O=C(O)C(F)(F)C(F)(F)C(F)(F)C(F)(F)C(F)(F)C(F)(F)C(F)(F)C(F)(F)C(F)(F)C(F)(F)F,outcome,[2],inactive
same,outcome,[3],inactive
same,outcome,[4],inactive
same,outcome,[5],inactive
same,outcome,[6],inactive
same,AC50,[7],66.5 µM (active)
same,AC50,[8],2.41 µM (active)
same,AC50,[9],2.4 µM (active)
same,outcome,[10],inactive
same,AC50,[11],2.41 µM (active)
same,outcome,[12],inactive
same,AC50,[13],50.7 µM (active)
same,AC50,[1],2.51 µM (active)
same,outcome,[14],inactive
same,outcome,[15],inactive
same,AC50,[16],3.35 µM (active)
same,AC50,TTR (gene 7276),0.783 µM (active)
CCCCCCCCc1ccc(O)cc1,AC50,TTR (gene 7276),1.2 µM (active)
COP(=S)(OC)Oc1ccc(Sc2ccc(OP(=S)(OC)OC)cc2)cc1,AC50,TTR (gene 7276),0.537 µM (active)
CC(C)CCCCCCOC(=O)c1ccccc1C(=O)OCCCCCCC(C)C,outcome,[1],inactive
COc1cc(-c2ccc(N)c(OC)c2)ccc1N,AC50,TTR (gene 7276),104 nM (active) and 2.64 µM (active)
CCC(C)(C)c1ccc(O)c(C(C)(C)CC)c1,AC50,TTR (gene 7276),3.18 µM (active)
COc1cc(OC)nc(NC(=O)NS(=O)(=O)c2ncccc2C(=O)N(C)C)n1,outcome,[1],inactive
O=C(O)C(F)(F)C(F)(F)C(F)(F)C(F)(F)C(F)(F)C(F)(F)F,outcome,[2],inactive
same,outcome,[17],inactive
same,outcome,[3],inactive
same,outcome,[4],inactive
same,outcome,[5],inactive
same,outcome,[6],inactive
same,outcome,[7],inactive
same,outcome,[8],inactive
same,outcome,[9],inactive
same,outcome,[10],inactive
same,outcome,[11],inactive
same,outcome,[12],inactive
same,outcome,[13],inactive
same,outcome,[1],inactive
same,outcome,[14],inactive
same,outcome,[15],inactive
same,AC50,[16],98.9 µM (active)
same,AC50,TTR (gene 7276),0.236 µM (active)
O=C(O)CCC(F)(C(F)(F)F)C(F)(F)F,outcome,[8],inactive
same,outcome,[9],inactive
same,outcome,[10],inactive
same,outcome,[11],inactive
same,outcome,[12],inactive
same,outcome,[13],inactive
same,outcome,[1],inactive
same,outcome,[14],inactive
same,outcome,[15],inactive
same,outcome,[16],inactive
Oc1ccc(-c2ccccc2)cc1,AC50,TTR (gene 7276),2.83 µM (active)
BrCCBr,outcome,[1],inactive
